# Assay results as given in PubChem BioAssay (NCI).
# About 83,000 compounds went through this panel and 20% of them were active in at least one assay; those are over-represented in the sample as a whole.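 Method: cells in 96-well plates; compound added at one concentration; 48 h incubation; percent growth measured; values under 10 scored active.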 Unmarked numbers belong to inactive results. Calls of active or inactive are those of the source.
# Assays:
# Assay in all cases: NCI-60 one-dose screen, 48 h (100 = growth as untreated, 0 = no growth, -100 = all killed)
# Conditions in all cases: 10 µM unless noted
# [1] = test system: SK-MEL-2 melanoma
# [2] = test system: EKVX NSCLC
# [3] = test system: SN12C renal
# [4] = test system: UO-31 renal
# [5] = test system: TK-10 renal
# [6] = test system: ACHN renal
# [7] = test system: CAKI-1 renal
# [8] = test system: A498 renal
# [9] = test system: CCRF-CEM leukemia
# [10] = test system: MOLT-4 leukemia
# [11] = test system: SR leukemia
# [12] = test system: RPMI-8226 leukemia
# [13] = test system: OVCAR-8 ovarian
# [14] = test system: OVCAR-5 ovarian
# [15] = test system: OVCAR-4 ovarian
# [16] = test system: SK-OV-3 ovarian
# [17] = test system: IGROV1 ovarian
# [18] = test system: OVCAR-3 ovarian
# [19] = test system: HS 578T breast
# [20] = test system: NCI/ADR-RES ovarian
SMILES,growth [1],growth [2],growth [3],growth [4],growth [5],growth [6],growth [7],growth [8],growth [9],growth [10],growth [11],growth [12],growth [13],growth [14],growth [15],growth [16],growth [17],growth [18],growth [19],growth [20]
O=C(Cn1nnc2ccccc21)N/N=C/c1ccccc1F,102%,106%,83.9%,87%,107%,106%,97.9%,85.5%,103%,104%,96.8%,101%,95.2%,108%,110%,98.2%,109%,108%,81.2%,109%
CCN(CC)c1ccc(/C=N/NC(=O)c2ccc(Nc3ccnc(C(F)(F)F)c3)cc2)c(O)c1,56.8%,11.2%,24.4%,4.15% (active),43.5%,7.21% (active),7.86% (active),44.3%,25.5%,103%,153%,20%,44.6%,32.5%,32.4%,10.1%,39.3%,44%,64.9%,26.3%
COc1ccc(NC(=O)c2sc3nc(C)c(C(O)c4ccccc4)cc3c2N)cc1 (stereo not given),46.5%,40.4%,36.1%,43.4%,52.6%,45.2%,42.4%,-1.83% (active),7.85% (active),12.5%,4.79% (active),11.8%,27.6%,37.9%,78%,24.1%,36.6%,8.68% (active),22.8%,10.6%
CC(C(=O)O)n1c(O)c(C=Nc2cccnc2)sc1=S (stereo not given),114%,96.4%,88.7%,50%,111%,102%,79.7%,95.4%,92.7%,94%,97.8%,83.6%,90.7%,98.9%,92.4%,98.4%,84.2%,105%,74.9%,98.7%
C#CC#CC#CC#CC#CC#CC#CC#CC[C@H]1OC[C@H](COC(=O)O[C@@H](C(=O)O[C@H]2C[C@@]3(O)[C@@H](OC(=O)c4ccccc4)[C@@H]4[C@]5(OC(C)=O)CO[C@@H]5C[C@H](O)[C@@]4(C)C(=O)[C@H](OC(C)=O)C(=C2C)C3(C)C)[C@@H](NC(=O)c2ccccc2)c2ccccc2)O1,73.9%,74.5%,46.5%,100%,102%,87.6%,77.1%,50.2%,26.7%,43.3%,25.8%,16%,52.7%,38.4%,60.7%,66.2%,48.1%,15.7%,43.7%,106%
CC(=O)N(Cc1ccccc1)c1nc2ccc(O)c(CN(C)C)c2s1,108%,89%,99.2%,77%,99.6%,96.8%,82.8%,66%,106%,112%,106%,95.2%,103%,100%,97.6%,104%,93.9%,105%,92.6%,93.5%
O=C1CC2C=CCN2C=C1NC(=O)C1CCCCC1 (stereo not given),101%,92.1%,110%,94.9%,90.6%,105%,97.7%,128%,122%,99.5%,103%,107%,109%,102%,105%,111%,105%,98.9%,105%,98.5%
C=C(CO)[C@@H]1CC[C@]2(COC3CCCCO3)CC[C@]3(C)[C@H](CC[C@@H]4[C@@]5(C)C=C(C=O)C(=O)C(C)(C)[C@@H]5CC[C@]43C)[C@@H]12 (stereo not given in full),-57.3% (active),-82.8% (active),-67.3% (active),-96.9% (active),-96.2% (active),-100% (active),-76% (active),-97.7% (active),-62.9% (active),-32.2% (active),-49.9% (active),-35% (active),-69% (active),-75.5% (active),-63.8% (active),-95.8% (active),-78.8% (active),-68.8% (active),-52.3% (active),-37.5% (active)
COc1ccccc1-n1c(-c2cc(O)ccc2C)cn2c3c(=O)[nH]c(=O)n(C)c3nc12,89.7%,87.4%,41.6%,36.4%,99.2%,27.1%,39.8%,106%,114%,71.5%,86.2%,90.7%,66.5%,95.3%,98.2%,47.4%,10.3%,65.3%,20.4%,101%
CC1(C)CC[C@]2(C(=O)O)CC[C@]3(C)C(=CC[C@@H]4[C@@]5(C)C[C@@H](Cc6cn([C@@H]7O[C@H](CO)[C@@H](O)[C@H](O)[C@H]7O)nn6)[C@H](O)C(C)(C)[C@@H]5CC[C@]43C)[C@@H]2C1,113%,99.4%,99.7%,96.3%,93.6%,100%,98.3%,98.8%,96.4%,83.4%,94.7%,103%,98.7%,102%,96.6%,89%,108%,104%,96.8%,105%
O=C1/C=C/[C@@H](O)[C@@H]2C[C@@H](O)C[C@H]2/C=C/CCC[C@H](CCOCc2ccccc2)O1,-24.1% (active),1.3% (active),10.6%,12.2%,-17.6% (active),5.36% (active),-28.2% (active),-28.5% (active),27.5%,7.56% (active),-7.43% (active),11.5%,9.04% (active),8.12% (active),25.8%,31.3%,15.1%,-45.8% (active),23.8%,6.93% (active)
C=CCCC(=O)N1C=CC(=O)[C@H](O)[C@@H]1/C=C/c1ccccc1,77.7% [100 µM],37.4% [100 µM],42% [100 µM],29% [100 µM],54.9% [100 µM],28.1% [100 µM],15.7% [100 µM],83.4% [100 µM],27.7% [100 µM],36.5% [100 µM],43.8% [100 µM],54.2% [100 µM],37% [100 µM],62.2% [100 µM],55.4% [100 µM],39.2% [100 µM],51% [100 µM],30.3% [100 µM],87.6% [100 µM],19.8% [100 µM]
CCCCCSB(SCCCCC)c1ccccc1,102%,106%,106%,81.3%,101%,105%,96%,95.4%,97.4%,96.4%,98.5%,100%,97%,101%,100%,104%,97.1%,109%,109%,98.4%
Nc1c(C(=O)O)cc(Cl)cc1[N+](=O)[O-],110%,103%,93.9%,79.3%,118%,96.5%,111%,100%,78.6%,94.2%,109%,104%,92.7%,90.4%,99.5%,101%,100%,105%,101%,97.8%
COc1ccc(C2CC(c3ccc4c(c3)OCO4)=Nc3c(N)ncnc3N2)cc1 (stereo not given),72.6%,119%,111%,89.4%,118%,101%,120%,94.4%,3.41% (active),91.9%,86.4%,55.7%,103%,82.9%,102%,103%,104%,151%,103%,92.3%
